Laboratory results as given in PubChem BioAssay AID624330 (Southern Research Specialized Biocontainment Screening …, 2012).
The campaign covered roughly 340,000 compounds. About 2,100 (0.62%) were called active.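 Rule for the calls: active = first-screen hits whose inhibition reached a set limit at any dose in the follow-up dose series; inconclusive = inhibition above the set first-screen limit but never retested; inactive = the rest.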 Only a sample is shown. Entries with a potency or affinity are not part of this list.

Target: Rac GTPase-activating protein 1 (Homo sapiens) (UniProt Q9H0H5)
Sequence (Q9H0H5 whole entry, looked up): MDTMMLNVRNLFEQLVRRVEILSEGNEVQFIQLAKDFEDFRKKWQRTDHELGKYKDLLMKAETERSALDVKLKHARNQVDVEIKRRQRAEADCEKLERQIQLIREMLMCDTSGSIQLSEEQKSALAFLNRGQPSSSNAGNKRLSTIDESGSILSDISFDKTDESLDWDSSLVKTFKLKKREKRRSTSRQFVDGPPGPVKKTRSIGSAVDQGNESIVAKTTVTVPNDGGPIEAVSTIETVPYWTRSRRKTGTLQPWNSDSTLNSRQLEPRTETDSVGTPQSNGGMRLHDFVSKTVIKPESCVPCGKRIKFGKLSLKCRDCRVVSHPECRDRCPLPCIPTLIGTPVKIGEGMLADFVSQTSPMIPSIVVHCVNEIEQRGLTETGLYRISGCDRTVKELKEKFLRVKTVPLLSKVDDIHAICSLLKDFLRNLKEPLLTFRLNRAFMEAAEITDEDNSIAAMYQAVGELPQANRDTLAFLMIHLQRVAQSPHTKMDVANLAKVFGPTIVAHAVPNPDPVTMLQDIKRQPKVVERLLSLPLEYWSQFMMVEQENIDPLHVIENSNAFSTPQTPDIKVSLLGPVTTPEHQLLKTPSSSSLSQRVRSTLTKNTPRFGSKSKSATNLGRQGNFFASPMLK
Assay: blockers of MgcRacGAP-driven Rac1 GTP hydrolysis – biochemical, ADP Hunter fluorescence, primary and confirmatory, confirmation (AID 624330);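 note: fluorescence reports GDP produced by GAP-driven GTP hydrolysis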
Conditions: MgcRacGAP-stimulated Rac1 GTP hydrolysis, at 30 µM, stronger effect = higher value, GST-tagged Rac1 F28L mutant substrate

inhibition, inactive:
Cc1c(O)ccc(/C(Cc2ccc3ccccc3n2)=N\N)c1O 14.8%, CC(=O)Oc1ccc(C(=O)Cc2ccc3ccccc3n2)c(O)c1C -0.13%, O=C(NCC1CCCO1)c1cnn2c(C(F)F)cc(C3CC3)nc12 (configuration not stated) -0.05%, CCC(CO)Oc1cc(NCc2cccc(F)c2)c2ncn(C(C)C)c2c1 (configuration not stated) 6.74%, COc1cc(/C=C/C(=O)OCC(=O)N2CCCCCC2)ccc1OCC#N 3.21%, Nc1ccccc1N1CCN(C(=O)c2ccccc2)CC1 12.8%, COc1ccc(OCc2cc(C(=O)NC(C)c3nc(C)cs3)no2)c(Cl)c1 (configuration not stated) 7.35%, Oc1c(Br)cc(C2N=C(c3ccccc3)NO2)cc1Br (configuration not stated) -1.87%, Brc1ccc(-c2ccccc2)cc1 1.25%, C/C(=N\NC(=O)CNC(=O)c1ccccc1F)c1ccco1 2.16%, COc1ccc(NC(=O)COC(=O)CNC(=O)c2cccs2)cc1Cl 2.23%, CN(CC(=O)Nc1cc(Cl)cc(Cl)c1)Cc1cccs1 3.5%, CCOc1ccc(NC(=O)COC(=O)Cc2ccsc2)cc1 2.81%, CCCOC(=O)c1ccc(NC(=O)CN(C)Cc2cccs2)cc1 10.3%, CC(=O)c1ccc(NC(=O)COC(=O)Cc2ccsc2)cc1 8.16%, O=C(COC(=O)CNC(=O)c1cccs1)Nc1ccccc1C(F)(F)F 8.33%, CCN(CC)c1ccc(NC(=O)COC(=O)c2cccs2)cc1 21.8%, Cc1ccc(NC(=O)COC(=O)CCC(=O)c2cccs2)cc1 6.66%, CCCCC[C@H]1CN(Cc2ccccc2)C(=O)[C@@H]1CC(=O)NCc1ccccc1 8.29%, Cc1cccc(OCC(=O)Nc2nnc(S(=O)(=O)N3CCCCCC3)s2)c1 9.88%, Cc1[nH]c(C)c(S(=O)(=O)NCc2ccco2)c1C(=O)N1CCCCC1 16.2%, COc1ccccc1NC(=O)c1ccc[n+]([O-])c1 4.42%, Cc1cc(F)ccc1S(=O)(=O)Nc1ncnc2sccc12 -6.18%, COc1ccc(CNC(=O)O[C@@H]2C[C@H]3C(=O)N(c4ccccc4)C(=O)[C@H]3[C@@]3(CN(S(=O)(=O)c4ccc(C)cc4)C[C@H]3C)[C@@H]2O)cc1OC 13.3%, Cc1cn([C@@H](CCCCNC(=O)OC(C)(C)C)C(=O)NCCCCCCCCCCC(=O)N2CCN(C(=O)OC(C)(C)C)CC2)nn1 3.56%, Cc1ccccc1SCC(=O)OCC(=O)NCCNC(=O)COC(=O)CSc1ccccc1C 2.21%, CCN(CC)c1ccc(NC(=O)COC(=O)CSc2ccc(Br)cc2C)cc1 7.43%, O=C(Cn1ccc(C(F)(F)F)n1)N=Nc1c(O)[nH]c2ccccc12 4.76%, CCc1ccc(S(=O)(=O)NCCc2cn3cccc(C)c3n2)s1 4.85%, O=[N+]([O-])c1ccc(O)c(N=Cc2sc3ccccc3c2O)c1 27.9%, COc1ccc(N=Cc2sc3ccccc3c2Cl)cc1 11%, Oc1c(C=Nc2ccc(Cl)cn2)sc2ccccc12 8.33%, Cc1ccc(O)c(N=Cc2ccc(C)s2)c1 -11.5%, CN(C)C(=O)CSc1nc(-c2ccccc2)c(-c2ccccc2)o1 2.82%, COc1ccc(OC(=O)c2ccc(OC)c(S(=O)(=O)N3CCOCC3)c2)cc1 22.8%, O=C(Nc1ccc2c(c1)OCCO2)c1ccc(Br)c(S(=O)(=O)N2CCOCC2)c1 -4.87%, COc1ccc(C(=O)Oc2ccc3c(c2)OCO3)cc1OC 7.69%, O=C(Oc1ccc(OC(=O)c2ccncc2)cc1)c1ccncc1 5.17%, COc1ccc(CCN2C(=O)c3ccccc3NC2c2cc(Cl)c(O)c(OC)c2)cc1 (configuration not stated) 7.25%, COC(=O)c1c(NC(=O)CC2SC(N)=NC2=O)sc(C)c1C (configuration not stated) -4.36%, Nc1cc2c(cc1Cl)N(Cc1ccccc1)C(=O)CO2 4.01%, Cc1cc2c(NCC(C)O)ncnc2s1 (configuration not stated) 8.37%, CSCC(=O)N1CCCC(N2CCN(c3ccc(F)cc3)CC2)C1 (configuration not stated) 15.7%, Cc1ccccc1OCC(=O)Nc1ccc(N2CCN(C(=O)c3ccco3)CC2)cc1 10.3%, COc1ccc(CCNC(=O)COC(=O)c2cc(OC)c(OC)cc2OC)cc1OC 7.3%, C=CCc1cc(Cl)ccc1OCCCn1ccnc1 19.6%, C=CCc1cc(Cl)ccc1OCCCNC(C)C 23.5%, C=CCc1ccccc1OCCn1ccnc1 9.27%, C=CCc1cc(Cl)ccc1OCCNCCOC 10.8%, C=CCc1cc(Cl)ccc1OCCOCCN(C)C 22%, C=CCc1cc(C)ccc1OCCOCCn1ccnc1 15.9%, C=CCc1cc(C)ccc1OCCn1ccnc1 17.7%, C=CCOc1ccc(Cl)cc1CNCCCN1CCOCC1 1.5%, COc1ccc(NC(=O)N2CCN(S(=O)(=O)c3ccc(F)cc3)CC2)c(OC)c1 7.35%, CCCCCCCNC(=O)C1(CC2CC(c3ccc(Cl)cc3)=NO2)CCN(C(=O)CCCCCBr)CC1 (configuration not stated) 3.79%, COc1ccc2cc(CN(CC3COCCO3)S(=O)(=O)c3ccccc3)c(=O)[nH]c2c1 (configuration not stated) -14.3%, Cc1onc(-c2ccccc2)c1C(=O)N/N=C/c1ccco1 4.91%, N#Cc1ccc(NC(=O)Cn2c3[n+](c4ccc(C(F)(F)F)cc42)CCCCC3)cc1 -1.69%, CNc1nc(-c2ccc3c(c2)CCN3C(=O)c2ccccc2C)cs1 10.3%, COc1ccc(-c2cc(C(=O)Nc3cccnc3Cl)no2)cc1 9.21%, C=CCn1ccc2c([N+](=O)[O-])cccc2c1=O 8.97%, COCCNC(=O)c1ccccc1NC(=O)c1ccccc1N(C)S(=O)(=O)c1ccc(C)cc1 3.63%, CC1CCCN(C(=O)c2cc(S(=O)(=O)N3CCCCC3)c[nH]2)C1 (configuration not stated) -0.16%, CCCc1nc(NCc2ccccc2)c(C#N)c2c1CCCC2 8.86%, Cc1c(NC(=O)c2ccc(S(=O)(=O)N3CC(C)OC(C)C3)cc2)c(=O)n(-c2ccccc2)n1C (configuration not stated) 4.26%, COc1ccc(NC(=O)CCC(=O)c2ccc(C(C)C)cc2)cc1 12.2%, COc1ccc(C(=O)CCC(=O)Nc2cccc(Cl)c2)cc1 4.1%, CCOc1ccccc1N1CCN(CC(=O)Nc2ccnn2C2CCCC2)CC1 5.05%, CN(C(=O)CSc1nc2scc(-c3ccccc3)c2c(=O)[nH]1)c1ccccc1 6.96%, O=C1c2ccccc2CN2C(=O)c3ccccc3CN12 3.55%, COc1ccc(/C=C/CN2CCN(CC(C)C)C(CCO)C2)cc1 (configuration not stated) 5.86%, Cc1ccc(CN2CCN(C/C=C/c3ccc(F)cc3)CC2CCO)o1 (configuration not stated) 7.9%, CC(C)CCN1CCN(C/C=C/c2ccco2)CC1CCO (configuration not stated) 14.2%, COc1ccccc1/C=C/CN1CCN(Cc2ccc(C)o2)C(CCO)C1 (configuration not stated) 11%, CC(C)(C)c1ccc(OC(=O)c2ccc3snnc3c2)cc1 4.25%, CC(=O)N/C(=C\c1ccccc1)C(=O)OCC(=O)NC(=O)c1ccccc1 5.8%, CC(OC(=O)C1CC(=O)N(Cc2ccco2)C1)C(=O)Nc1cccc(C#N)c1 (configuration not stated) 6.14%, O=C(CN(C(=O)c1csnn1)c1ccc(F)cc1)NCCc1ccccc1 7.07%, COc1ccc(C(O)Cc2nccn2C)cc1 (configuration not stated) 2.89%, Cc1cccc(-n2cnc(C(=O)O)c2)n1 4.99%, CC(=O)Nc1ccc(NC(=O)c2ccnn2C)cc1 3.95%, Cn1nccc1C(=O)Nc1ccc(Cl)cc1 -1.74%, C=CCN(C(=O)c1csnn1)C(C(=O)NC1CCCC1)c1ccc(F)cc1 (configuration not stated) 5.68%, COC(=O)C[C@@H]1C[C@H]2c3cc(N(C)C)ccc3O[C@H]2[C@H](CO)O1 18.6%, COc1ccccc1CNC(=O)C[C@@H]1C[C@H]2c3cc(NC(=O)c4ccc5c(c4)OCO5)ccc3O[C@H]2[C@@H](CO)O1 13.4%, O=C1CN(S(=O)(=O)c2cccc(Cl)c2Cl)c2ccccc2N1 4.66%, COc1cc([N+](=O)[O-])ccc1NC(=O)CCN1C(=O)C2C3CCC(C3)C2C1=O (configuration not stated) 6.61%, O=C(Cc1ccccc1)Nc1ccc(N2CCCCC2)cc1 1.26%, O=C(NCc1ccco1)c1ccc(Oc2ccccc2)cc1 1.55%, COc1ccc(NC(=O)Cc2cccs2)c(OC)c1 8.99%, CC(=O)c1ccc(NC(=O)CNCc2cccs2)cc1 28.6%, O=C(CNCc1cccs1)Nc1ccc(S(=O)(=O)N2CCCCC2)cc1 14.5%, O=C(CNC(=O)c1ccco1)Nc1ccc(N2CCCCCC2)cc1 30.4%, COc1ccc(C)cc1NC(=O)CNCc1cccs1 0.81%, S=C(NCc1ccco1)Nc1ccc(Oc2ccccc2)cc1 1.09%, CCCOC(=O)C(C)n1cnc2scc(-c3ccc(C)cc3)c2c1=O (configuration not stated) 8.26%, N#CC(=C(O)CN1CCN(c2ccccc2F)CC1)c1nc(-c2ccccc2)cs1 6.97%
